The results in this text go back to PubChem BioAssay (Tox21).

Records with an inconclusive call do not appear. Where a call stands in place of a potency, no number is given. Active and inactive are the calls of the source. Calls come from the whole dose curve; as a rule, active = well fitted cell-killing curve with a large enough effect in the repeat runs; inconclusive = weak or mixed curves, or effect the other way; inactive = flat fitted curve, though single readings scatter.

The assay is described as follows: qHTS RealTime-Glo MT Cell Viability Assay in HepG2 cells - 0 hour (AID 1224889). Note: nearly all actives have a fitted effect of over 50% in size. Particulars: RealTime-Glo luminescence; series mostly up to 76.8 µM. An excerpt: U.S. Tox21 Program National Center for Advancing Translational Sciences [NCATS] NIH Chemical Genomics Center [NCGC] U.S. Environmental Protection Agency [EPA] National Institutes of Environmental Health Sciences [NIEHS] National Toxicology Program [NTP] U.S. Food and Drug Administration [FDA] Tox21 Assay Overview: Measure of cell viability is critical in the cell-base assay. Analysis of cell viability is necessary for the characterization of cell responses to cytotoxic drugs and environmental stress. A RealTime-Glo MT Cell Viability Assay to monitor cell viability in real time of continues cell culture during 40 hours of compound treatment was used to screen Tox21 10K library compounds in HepG2 cells. The RealTime-Glo MT Cell Viability Assay is a nonlytic, homogeneous, bioluminescent method to measure cell viability in real time using a simple, plate-based method. The assay involves adding NanoLuc luciferase and a cell-permeant prosubstrate to cells in culture. Viable cells reduce the proprietary prosubstrate to generate a substrate for NanoLuc luciferase. This substrate diffuses from cells into the surrounding culture medium, where it is rapidly used by the NanoLuc Enzyme to produce a luminescent signal. The signal correlates with the number of viable cells, making the assay well suited for cytotoxicity studies.
Tox21 Assay Protocol Summary: The mixture of HepG2 cell suspension and reagents were dispensed at 600cells/6 ul/well in 1536-well tissue culture treated black solid bottom plates using a Multidrop dispenser. After the assay plates were incubated at a 37 C/5% CO2 incubator for 5 hours, 23 nL of compounds dissolved in DMSO, positive and negative controls was transferred to the assay plate by a pintool work station. The plates were incubated at 37 C for 40 hours. The luminescence intensity were measured at 0h, 8h, 16h, 24h, 32h and 40h time points using ViewLux plate reader during compound treatment.
Background: In qHTS, concentration-response curves come from the screen itself.
With `CC1(C)C(=O)N(Cl)C(=O)N1Br`, the Potency result was “inactive”.
Take `O=C(Cl)c1cccc([N+](=O)[O-])c1`: the Potency result is “inactive”.
On to `CCN(CC)CC1CCCCN1CC(=O)N1c2ccccc2C(=O)Nc2cccnc21` (stereo not given), for which the Potency entry is “inactive”.
As for `COc1ccc(S(=O)(=O)Nc2nnc(CC(C)C)s2)cc1`, the entry is “inactive”.
For the compound `CCCCOc1cc(C(=O)NCCN(CC)CC)c2ccccc2n1`, the Potency result was “inactive”.
`NC/C=C/C(=O)O`: the Potency entry is “inactive”.
Under `Cc1nc(N)nc(N)c1-c1ccc(Cl)c(Cl)c1` stands “inactive”; under `OCCN(CCO)CCN(CCO)CCO`, “inactive”; under `CC(=O)OC1C2(C)CCC(C2)C1(C)C` (stereo not given), “inactive”.
As for `CC(=O)Oc1cc(C(C)C)c(OCCN(C)C)cc1C`, the entry is “inactive”; as for `CN1CCN(C2=Nc3cc(F)ccc3Cc3ccccc32)CC1`, “inactive”.
As for `O=C(O)[C@@H](O)[C@H](O)[C@H](O)[C@@H](O)C(=O)O`, the entry is “inactive”; as for `CC(C)C(=O)OCC(C)(C)C(O)C(C)C` (stereo not given), “inactive”.
For `Cc1c(N)cccc1N`, the Potency entry is “inactive”.
As for `COc1nc(C)nc(NC(=O)NS(=O)(=O)c2ccccc2OCCCl)n1`, the entry is “inactive”; as for `Cc1ccc(C=O)s1`, “inactive”.
As for `Cn1cnc2c(F)c(Nc3ccc(Br)cc3Cl)c(C(=O)NOCCO)cc21`, the entry is “inactive”; as for `CCCCCCCCOC(=O)CCCCCCCCC(=O)OCCCCCCCC`, “inactive”; as for `CCc1nnc(NS(=O)(=O)c2ccc(N)cc2)s1`, “inactive”.
As to `O=C1CCCCC1C1CCCCC1` (stereo not given), the Potency entry was “inactive”.
Under `CCCCCCCCc1ccc(S(=O)(=O)O)cc1` stands “inactive”.
Under `C=CCCCCCCCCO` stands “inactive”.
`Cc1ccccc1C(=O)Nc1ccc(C(=O)N2CCCC(O)c3cc(Cl)ccc32)c(C)c1` (stereo not given): the Potency entry is “inactive”.
Under `CCOc1ccccc1N` stands “inactive”; under `CCC1(C)NC(=O)NC1=O` (stereo not given), “inactive”; under `COc1cc(N)c(Cl)cc1C(=O)NC1CCN(Cc2ccccc2)CC1`, “inactive”.
Under `CCCCCCCCCC/C=C/C#N` stands “inactive”.
Under `C1CSCCS1` stands “inactive”; under `CC(=O)N[C@@H](CC(C)C)C(=O)O`, “inactive”; under `COC(=O)c1ccc(OC)cc1`, “inactive”.
In the case of `C/C(=N\O)[C@@H](C)NCC(C)(C)CN[C@H](C)/C(C)=N/O`, the Potency result is “inactive”.
As for `CC(=O)O[C@H]1CC[C@@]2(C)C(=CC[C@@H]3[C@@H]2CC[C@]2(C)C(C(C)=O)=CC[C@@H]32)C1`, the entry is “inactive”; as for `CC(C)(C)C1CCCCC1=O` (stereo not given), “inactive”; as for `CCOC(=O)C(Br)c1ccccc1` (stereo not given), “inactive”.
As for `C[C@]12C(=O)OC(=O)[C@H]1[C@H]1C=C[C@@H]2C1`, the Potency entry is “inactive”.
Under `CN(C)Cc1ccccc1` stands “inactive”; under `Nc1cccc(S(=O)(=O)O)c1`, “inactive”.
As for `NNS(=O)(=O)c1ccc(Oc2ccc(S(=O)(=O)NN)cc2)cc1`, the entry is “inactive”; as for `ClC(Cl)Cl`, “inactive”; as for `CC1(O)CSC(C)(O)CS1` (stereo not given), “inactive”.
